Results on 40 compounds are retold here after PubChem BioAssay (NCI).

Compounds without any hit were thinned out: in the full panel of roughly 79,000, 15% have a hit. Unmarked numbers belong to inactive results. Calls of active or inactive are those of the source. Cut-off read from the data, not from the text of the source: active = growth inhibition above about 70%; inactive = the rest.

One assay is described as follows: NCI Yeast Anticancer Drug Screen. Data for the mlh1 rad18 strain (AID 175). As to conditions: S. cerevisiae mlh1 rad18 strain growth inhibition; at 5.0 µM (retest, dose inferred, filed as 0.5); stronger effect = higher value. Summed up: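 Yeast w/ defined DNA-repair lesions; compound exposure; growth vs vehicle controls → % inhibition.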
Take `CCOC(=O)C1C(O)=C(P(=O)(C2=C(O)C(C(=O)OCC)C(c3ccc(OC(C)=O)cc3)C(C(=O)O)C2=O)N(CCCl)CCCl)C(=O)C(C(=O)O)C1c1ccc(OC(C)=O)cc1` (stereo not given): the growth inhibition is 20%.

As for `c1ccc([As+](c2ccccc2)(c2ccccc2)c2cccc3ccccc23)cc1`, the growth inhibition was 88% (active).

For `CCCCCCCCc1ccc(OCCN(CCCl)CCCl)cc1`, the growth inhibition is 4%.

With `S=C=NCCc1ccccc1`, the growth inhibition was -20%.

`COC1=C(Cl)C(=O)c2ccccc2C1=O`: the growth inhibition is 7%.

With `CN(C)c1ccc(N=Nc2cccc(C(=O)[O-])c2)cc1.CN(C)c1ccc(N=Nc2cccc(C(=O)[O-])c2)cc1.NC1CCCCC1N.O=[N+]([O-])O.[Pt+4]`, the growth inhibition is 41%.

Turning to `CCOC(=O)c1ccc(N=Cc2ccc(N(CCCl)CCCl)cc2C)cc1`, the growth inhibition is 25%.

For `O=c1s[se]c2ccccc12`, the growth inhibition was 25%.

As for `CC1CCC2(OC1)OC1C(O)C3C4CCC5CC(OC6OC(CO)C(OC7OC(CO)C(O)C(OC8OCC(O)C(O)C8O)C7OC7OC(CO)C(O)C(OC8OC(CO)C(O)C(O)C8O)C7O)C(O)C6O)C(O)CC5(C)C4CCC3(C)C1C2C` (stereo not given), the growth inhibition is 96% (active).

On to `CN(C)c1ccc(/C=C/c2cc3scc(-c4ccccc4)[n+]3c3ccccc23)cc1`, for which the growth inhibition is 14%.

In the case of `CSCCC([NH-])C(=O)O.CSCCC([NH-])C(=O)O.[Zn+2]` (stereo not given), the growth inhibition is 4%.

Turning to `O=C(O)CN1CCN(CC(=O)O)CC(=O)[O][Hg][O]C(=O)C1`, the growth inhibition is 99% (active).

`Cc1c2ccncc2c(CN(CCCl)CCCl)c2c3ccccc3n(C)c12`: the growth inhibition was 24%.

On to `COc1ccc(P2(=S)Oc3ccc(C(c4ccccc4)(c4ccccc4)c4ccccc4)cc3O2)cc1` (stereo not given), for which the growth inhibition was 34%.

Take `Cc1cc[n+](C2=C(Nc3c(C)cccc3C)C(=O)c3ccccc3C2=O)cc1`: the growth inhibition is -1%.

As for `C(#C[PH+](c1ccccc1)c1ccccc1)c1ccccc1.C(#C[PH+](c1ccccc1)c1ccccc1)c1ccccc1.C(#C[PH+](c1ccccc1)c1ccccc1)c1ccccc1.[C-]#[O+].[C-]#[O+].[C-]#[O+].[Cr]`, the growth inhibition was 0%.

For `CC(=O)O.[RuH].c1ccc([PH+](c2ccccc2)c2ccccc2)cc1.c1ccc([PH+](c2ccccc2)c2ccccc2)cc1.c1ccc([PH+](c2ccccc2)c2ccccc2)cc1`, the growth inhibition was -20%.

As for `O=C(N/N=C/c1cc(Br)cc(Br)c1[O-])c1ccccc1O.O=C(N/N=C/c1cc(Br)cc(Br)c1[O-])c1ccccc1O.[Ni+2]`, the growth inhibition was 96% (active).

Regarding `O=C(C[n+]1ccccc1)C1CCc2ccccc2C1` (stereo not given), the growth inhibition is -6%.

For the compound `CC(=O)[O-].CC(=O)[O-].O=C(N/N=C/c1cc(Cl)cc(Cl)c1[OH2+])c1ccncc1.[Zn+2]`, the growth inhibition was 2%.

With `ClCCN(CCCl)CCN1c2ccc3ccccc3c2Sc2ccc3ccccc3c21`, the growth inhibition is -1%.

For the compound `C=CCc1cc(Cl)ccc1OC(=O)N(C)C`, the growth inhibition is 0%.

As for `CC(=O)[O][Sn]([CH3])([CH3])[c]1ccccc1`, the growth inhibition was 3%.

Consider `NCCNCCNCCNCCN` (tested in a mixture with another compound), for which the growth inhibition is 0%.

As to `CC(=O)[CH-]C(C)=O.CC(=O)[CH-]C(C)=O.[O-]c1ccccc1.[O-]c1ccccc1.[Ti+4]`, the growth inhibition was -9%.

Consider `NC(=O)c1ccc(C(=O)Nc2ccc([As](=O)(O)O)cc2)cc1`, for which the growth inhibition is 11%.

For `[C-]#[O+].[C-]#[O+].[CH3][Sn]([CH3])[c]1ccccc1.[Fe+5].[c-]1[c-][c-][cH-][c-]1`, the growth inhibition is 7%.

On to `CC(C)(C)S.[Hg]`, for which the growth inhibition is 75% (active).

As to `O=C(O)C(O)(c1ccc(-c2ccccc2)cc1)c1ccc(-c2ccccc2)cc1`, the growth inhibition was 1%.

In the case of `Cc1ccc2c(-c3ccccc3)c3ccccc3[s+]c2c1`, the growth inhibition is 1%.

Turning to `CCOC(=O)[C]1([Pb]([CH3])([CH3])[CH3])N=NC(C(=O)OC)=C1C(=O)OC` (stereo not given), the growth inhibition is 1%.

`CCCNC1=C(C)C(=O)C2=C(C1=O)[C@H](COC(N)=O)[C@]1(OC)[C@@H]3N[C@@H]3CN21`: the growth inhibition was 47%.

In the case of `CC(=O)c1ccc(-[n+]2c(C)cc(-c3ccccc3)cc2C)cc1`, the growth inhibition is -5%.

Consider `CN1C(=O)C23CC4=CC=CC(O)C4N2C(=O)C1(CO)SS3` (stereo not given), for which the growth inhibition was 99% (active).

Turning to `CCN1CCC(O)(c2ccc(O)cc2)C(C(=O)c2ccc(O)cc2)C1` (stereo not given), the growth inhibition is 1%.

As for `CCCCCCCC[As](C)(=O)O`, the growth inhibition is -144%.

Turning to `CCCCCCC(=O)[O][Hg][c]1ccccc1`, the growth inhibition is 100% (active).

As for `CCC[CH2][Sn]1([CH2]CCC)[O]C(=O)CN=Cc2ccccc2[O]1`, the growth inhibition was 90% (active).

On to `C[C@]12CC[C@H](O)C[C@@H]1CC[C@@H]1[C@@H]2CC[C@]2(C)C(=O)/C(=C/O)C[C@@H]12`, for which the growth inhibition is 0%.

`CC(CCc1ccccc1)NC(C)C(O)c1ccc(O)cc1` (stereo not given): the growth inhibition was 45%.

The same assay, now with this note: S. cerevisiae mlh1 rad18 strain growth inhibition; at 50.0 µM (retest, dose inferred, filed as 5.0); stronger effect = higher value.
For `CCOC(=O)C1C(O)=C(P(=O)(C2=C(O)C(C(=O)OCC)C(c3ccc(OC(C)=O)cc3)C(C(=O)O)C2=O)N(CCCl)CCCl)C(=O)C(C(=O)O)C1c1ccc(OC(C)=O)cc1` (stereo not given), the growth inhibition is 92% (active).

On to `c1ccc([As+](c2ccccc2)(c2ccccc2)c2cccc3ccccc23)cc1`, for which the growth inhibition was 99% (active).

Turning to `CCCCCCCCc1ccc(OCCN(CCCl)CCCl)cc1`, the growth inhibition was 99% (active).

Regarding `S=C=NCCc1ccccc1`, the growth inhibition is 15%.

As to `COC1=C(Cl)C(=O)c2ccccc2C1=O`, the growth inhibition is 99% (active).

For the compound `CN(C)c1ccc(N=Nc2cccc(C(=O)[O-])c2)cc1.CN(C)c1ccc(N=Nc2cccc(C(=O)[O-])c2)cc1.NC1CCCCC1N.O=[N+]([O-])O.[Pt+4]`, the growth inhibition is 97% (active).

As to `CCOC(=O)c1ccc(N=Cc2ccc(N(CCCl)CCCl)cc2C)cc1`, the growth inhibition is 73% (active).

As to `O=c1s[se]c2ccccc12`, the growth inhibition was 97% (active).

On to `CC1CCC2(OC1)OC1C(O)C3C4CCC5CC(OC6OC(CO)C(OC7OC(CO)C(O)C(OC8OCC(O)C(O)C8O)C7OC7OC(CO)C(O)C(OC8OC(CO)C(O)C(O)C8O)C7O)C(O)C6O)C(O)CC5(C)C4CCC3(C)C1C2C` (stereo not given), for which the growth inhibition is 98% (active).

As to `CN(C)c1ccc(/C=C/c2cc3scc(-c4ccccc4)[n+]3c3ccccc23)cc1`, the growth inhibition is 99% (active).

As to `CSCCC([NH-])C(=O)O.CSCCC([NH-])C(=O)O.[Zn+2]` (stereo not given), the growth inhibition is 3%.

For `O=C(O)CN1CCN(CC(=O)O)CC(=O)[O][Hg][O]C(=O)C1`, the growth inhibition was 99% (active).

Regarding `Cc1c2ccncc2c(CN(CCCl)CCCl)c2c3ccccc3n(C)c12`, the growth inhibition is 99% (active).

With `COc1ccc(P2(=S)Oc3ccc(C(c4ccccc4)(c4ccccc4)c4ccccc4)cc3O2)cc1` (stereo not given), the growth inhibition is 98% (active).

`Cc1cc[n+](C2=C(Nc3c(C)cccc3C)C(=O)c3ccccc3C2=O)cc1`: the growth inhibition is 51%.

As to `C(#C[PH+](c1ccccc1)c1ccccc1)c1ccccc1.C(#C[PH+](c1ccccc1)c1ccccc1)c1ccccc1.C(#C[PH+](c1ccccc1)c1ccccc1)c1ccccc1.[C-]#[O+].[C-]#[O+].[C-]#[O+].[Cr]`, the growth inhibition is 37%.

Consider `CC(=O)O.[RuH].c1ccc([PH+](c2ccccc2)c2ccccc2)cc1.c1ccc([PH+](c2ccccc2)c2ccccc2)cc1.c1ccc([PH+](c2ccccc2)c2ccccc2)cc1`, for which the growth inhibition was 89% (active).

Turning to `O=C(N/N=C/c1cc(Br)cc(Br)c1[O-])c1ccccc1O.O=C(N/N=C/c1cc(Br)cc(Br)c1[O-])c1ccccc1O.[Ni+2]`, the growth inhibition was 98% (active).

`O=C(C[n+]1ccccc1)C1CCc2ccccc2C1` (stereo not given): the growth inhibition was -6%.

`CC(=O)[O-].CC(=O)[O-].O=C(N/N=C/c1cc(Cl)cc(Cl)c1[OH2+])c1ccncc1.[Zn+2]`: the growth inhibition was 11%.

In the case of `ClCCN(CCCl)CCN1c2ccc3ccccc3c2Sc2ccc3ccccc3c21`, the growth inhibition was 53%.

`C=CCc1cc(Cl)ccc1OC(=O)N(C)C`: the growth inhibition is -1%.

As for `CC(=O)[O][Sn]([CH3])([CH3])[c]1ccccc1`, the growth inhibition was 94% (active).

In the case of `NCCNCCNCCNCCN` (tested in a mixture with another compound), the growth inhibition is 2%.

As for `CC(=O)[CH-]C(C)=O.CC(=O)[CH-]C(C)=O.[O-]c1ccccc1.[O-]c1ccccc1.[Ti+4]`, the growth inhibition was -9%.

With `NC(=O)c1ccc(C(=O)Nc2ccc([As](=O)(O)O)cc2)cc1`, the growth inhibition was 9%.

Consider `[C-]#[O+].[C-]#[O+].[CH3][Sn]([CH3])[c]1ccccc1.[Fe+5].[c-]1[c-][c-][cH-][c-]1`, for which the growth inhibition is 90% (active).

For `CC(C)(C)S.[Hg]`, the growth inhibition was 99% (active).

In the case of `O=C(O)C(O)(c1ccc(-c2ccccc2)cc1)c1ccc(-c2ccccc2)cc1`, the growth inhibition was 96% (active).

With `Cc1ccc2c(-c3ccccc3)c3ccccc3[s+]c2c1`, the growth inhibition was 99% (active).

`CCOC(=O)[C]1([Pb]([CH3])([CH3])[CH3])N=NC(C(=O)OC)=C1C(=O)OC` (stereo not given): the growth inhibition was -2%.

`CCCNC1=C(C)C(=O)C2=C(C1=O)[C@H](COC(N)=O)[C@]1(OC)[C@@H]3N[C@@H]3CN21`: the growth inhibition is 93% (active).

Turning to `CC(=O)c1ccc(-[n+]2c(C)cc(-c3ccccc3)cc2C)cc1`, the growth inhibition is -6%.

Regarding `CN1C(=O)C23CC4=CC=CC(O)C4N2C(=O)C1(CO)SS3` (stereo not given), the growth inhibition was 99% (active).

Take `CCN1CCC(O)(c2ccc(O)cc2)C(C(=O)c2ccc(O)cc2)C1` (stereo not given): the growth inhibition was 29%.

For the compound `CCCCCCCC[As](C)(=O)O`, the growth inhibition is -88%.

Regarding `CCCCCCC(=O)[O][Hg][c]1ccccc1`, the growth inhibition was 99% (active).

For the compound `CCC[CH2][Sn]1([CH2]CCC)[O]C(=O)CN=Cc2ccccc2[O]1`, the growth inhibition is 90% (active).

Turning to `C[C@]12CC[C@H](O)C[C@@H]1CC[C@@H]1[C@@H]2CC[C@]2(C)C(=O)/C(=C/O)C[C@@H]12`, the growth inhibition was 61%.

As to `CC(CCc1ccccc1)NC(C)C(O)c1ccc(O)cc1` (stereo not given), the growth inhibition was 71% (active).
